Data reported in PubChem BioAssay (EPA / NIEHS).
The source made the active and inactive calls. The calls were made as follows: active = hit-call score of the fitted dose curve at least 0.9, where 1 is the maximum; inactive = score below 0.9.

Experiments:
[1] = APR_HepG2_P-H2AX_72hr: Apredica 72-hour HepG2 Assay for H2AX Phosphorylation (AID 2282916); details: imaging, actives raise or lower the signal;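 also: phospho-histone H2A.x immunostain intensity per cell marking DNA damage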
How it was run: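 Human hepatoma HepG2 cells are dosed across ten concentrations (0.39 to 200 uM, 0.5% v/v DMSO) and incubated 72 hr. Phospho-histone H2A.x is then detected by antibody staining alongside c-Jun and Hoechst, and quantified by automated fluorescence imaging.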

[2] = APR_HepG2_MitoMembPot_72hr: Apredica 72-hour HepG2 Assay for Mitochondrial Membrane Potential (AID 2282917); details: imaging, actives raise or lower the signal
How it was run: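 HepG2 cells dosed 72 hr with compound at 0.39–200 uM in duplicate, 0.5% v/v DMSO final. Mitochondria stained with 250 nM MitoTracker Red CMXRos for 30 min before formaldehyde fixation, imaged by high-content fluorescence; bidirectional fit versus DMSO.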

[3] = APR_HepG2_MitoticArrest_72hr: Apredica 72-hour HepG2 Assay for Mitotic Arrest (AID 2282918); details: high-content imaging, actives raise or lower the signal
How it was run: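 HepG2 cells treated 72 h at 0.39–200 uM, 0.5% DMSO final; formaldehyde-fixed, stained with Hoechst 33342 and phospho-histone H3 antibody, imaged by high-content fluorescence; bidirectional fit versus DMSO.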

[4] = APR_HepG2_MicrotubuleCSK_72hr: Apredica 72-hour HepG2 Assay for Microtubule CSK Stabilty (AID 2282919); details: HepG2 microtubule cytoskeleton, high-content imaging, actives raise or lower the signal
How it was run: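 HepG2, 72 hr cmpd exposure, 0.39–200 uM (10 pts, duplicate), 0.5% DMSO. 3.7% formaldehyde fix, 0.5% Triton perm, anti-alpha-tubulin/Cy5 plus Hoechst. HCS fluorescence intensity; bidirectional fit vs DMSO baseline; taxol as positive control.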

[5] = APR_HepG2_P-H2AX_24hr: Apredica 24-hour HepG2 Assay for H2AX Phosphorylation (AID 2282920); details: high-content imaging, actives raise or lower the signal
How it was run: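 HepG2 cells dosed 24 h at 0.39–200 uM (10 points, duplicate, 0.5% DMSO final). Formaldehyde-fixed and permeabilized, then immunostained for phospho-H2A.x with Hoechst. Fluorescence quantified by high-content imaging, fitted bidirectionally versus DMSO.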

[6] = APR_HepG2_StressKinase_72hr: Apredica 72-hour HepG2 Assay for Stress Kinase (AID 2282921); details: HepG2 stress kinase (phospho-c-Jun) imaging, actives raise or lower the signal
How it was run: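 After a 72 h compound treatment spanning 0.39 to 200 uM, formaldehyde-fixed cells are labelled for phosphorylated c-Jun and nuclei, imaged by automated fluorescence microscopy, and activity is fitted in both directions relative to DMSO controls.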

[7] = APR_HepG2_StressKinase_24hr: Apredica 24-hour HepG2 Assay for Stress Kinase (AID 2282922); details: HepG2 stress kinase (phospho-c-Jun) imaging, actives raise or lower the signal
How it was run: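 Read-out: phospho-c-Jun immunofluorescence (Cy3 secondary) quantified by high-content imaging at 20x, nuclei defined by Hoechst 33342. Human HepG2 liver cells dosed 24 hr, 0.39–200 uM, DMSO 0.5% v/v; gain or loss of signal fitted relative to DMSO.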

[8] = APR_HepG2_MitoMass_72hr: Apredica 72-hour HepG2 Assay for Mitochondrial Mass (AID 2282924); details: high-content imaging, actives raise or lower the signal;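 also: MitoTracker Red CMXRos stain intensity per cell imaged as mitochondrial mass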
How it was run: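 Read-out: MitoTracker Red fluorescence intensity from automated imaging (20x, six fields per well) in human HepG2 liver cells. Dosing ran 72 hr, 0.39–200 uM, 0.5% DMSO; bidirectional curve fitting versus DMSO baseline.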

[9] = APR_HepG2_NuclearSize_72hr: Apredica 72-hour HepG2 Assay for Nuclear Size (AID 2282925); details: high-content imaging, actives raise or lower the signal
How it was run: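 Read-out: nuclear diameter from Hoechst 33342 images (ArrayScan, 20x, six fields/well), via cell-cycle image analysis. HepG2 were dosed 0.39–200 uM for 72 hr in 0.5% DMSO. Bidirectional fit relative to DMSO.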

[10] = APR_HepG2_p53Act_72hr: Apredica 72-hour HepG2 Assay for p53 Activation (AID 2282923); details: high-content imaging, actives raise or lower the signal;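 also: average cellular p53 protein immunofluorescence intensity in HepG2 cells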
How it was run: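 Imaging-based endpoint: after 72 hr compound exposure (up to 200 uM, 0.5% DMSO), fixed and permeabilized monolayers were labelled with anti-p53 antibody and imaged; signal change in either direction was fitted relative to DMSO controls.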

Compound	AC50 [1]	outcome [2]	AC50 [3]	AC50 [4]	outcome [5]	outcome [6]	outcome [7]	outcome [8]	outcome [9]	outcome [3]	outcome [4]	AC50 [5]	outcome [10]	AC50 [8]	outcome [1]	AC50 [2]	AC50 [10]
O=[N+]([O-])c1cc(C(F)(F)F)c(Cl)c([N+](=O)[O-])c1Nc1ncc(C(F)(F)F)cc1Cl	1.13 µM (active)	inactive	0.767 µM (active)	100 µM (active)	inactive	inactive	inactive	inactive	inactive	–	–	–	–	–	–	–	–
CNC(=O)Oc1cccc2c1OC(C)(C)O2	97 µM (active)	inactive	–	–	–	inactive	inactive	–	inactive	inactive	inactive	99.4 µM (active)	inactive	56.7 µM (active)	–	–	–
CCCSP(=O)(OCC)Oc1ccc(Br)cc1Cl (stereo not drawn)	–	inactive	–	113 µM (active)	inactive	inactive	inactive	inactive	inactive	inactive	–	–	inactive	–	inactive	–	–
CCOP(=S)(Oc1cnc(C(C)(C)C)nc1)OC(C)C (stereo not drawn)	–	inactive	–	66.5 µM (active)	inactive	inactive	inactive	inactive	inactive	inactive	–	–	inactive	–	inactive	–	–
CCCSP(=O)(OCC)SCCC	–	inactive	–	–	inactive	inactive	inactive	inactive	inactive	inactive	inactive	–	–	–	inactive	–	–
CNC(=O)ON=C(C)SC	–	inactive	–	–	inactive	inactive	inactive	inactive	inactive	inactive	inactive	–	inactive	–	inactive	–	–
C[N+]1(C)CCCCC1	–	inactive	–	–	inactive	inactive	inactive	inactive	inactive	inactive	inactive	–	inactive	–	inactive	–	–
CCOP(=S)(OCC)SCCSCC	–	inactive	–	–	inactive	inactive	inactive	inactive	inactive	inactive	inactive	–	inactive	–	inactive	–	–
O=c1ccc(=O)[nH][nH]1	–	inactive	–	–	inactive	inactive	inactive	inactive	inactive	inactive	inactive	–	inactive	–	inactive	–	–
CCCOc1nn(C(=O)NS(=O)(=O)c2ccccc2C(=O)OC)c(=O)n1C	–	inactive	–	–	inactive	inactive	inactive	inactive	inactive	inactive	inactive	–	inactive	–	inactive	–	–
CC(C)N(C(=O)SCC(Cl)=C(Cl)Cl)C(C)C	–	inactive	–	99.5 µM (active)	inactive	inactive	inactive	inactive	inactive	inactive	–	–	inactive	–	inactive	–	–
CCC(=NOC/C=C/Cl)C1=C(O)CC(C2CCOCC2)CC1=O (stereo not drawn)	–	inactive	–	–	inactive	inactive	inactive	inactive	inactive	inactive	inactive	–	inactive	–	inactive	–	–
CCC(=O)Nc1ccc(Cl)c(Cl)c1	–	inactive	–	–	inactive	inactive	inactive	inactive	inactive	inactive	inactive	–	inactive	–	inactive	–	–
CSc1nnc(C(C)(C)C)c(=O)n1N	–	inactive	–	–	inactive	inactive	inactive	inactive	inactive	inactive	inactive	–	inactive	–	inactive	–	–
CSC1=N[C@@](C)(c2ccccc2)C(=O)N1Nc1ccccc1	–	inactive	–	38.6 µM (active)	inactive	inactive	–	inactive	inactive	inactive	–	–	inactive	–	inactive	–	–
CCOC(=O)COc1cc(-c2nn(C)c(OC(F)F)c2Cl)c(F)cc1Cl	–	inactive	–	–	inactive	inactive	inactive	inactive	inactive	inactive	inactive	–	inactive	–	inactive	–	–
C[Si](Cn1cncn1)(c1ccc(F)cc1)c1ccc(F)cc1	–	inactive	–	–	inactive	inactive	inactive	inactive	inactive	inactive	inactive	–	inactive	–	inactive	–	–

Compound	AC50 [1]	outcome [2]	AC50 [3]	AC50 [4]	outcome [5]	outcome [6]	outcome [7]	outcome [8]	outcome [9]	outcome [3]	outcome [4]	AC50 [5]	outcome [10]	AC50 [8]	outcome [1]	AC50 [2]	AC50 [10]
CCCCSP(=O)(SCCCC)SCCCC	–	–	–	–	inactive	inactive	inactive	inactive	inactive	inactive	inactive	–	inactive	–	inactive	157 µM (active)	–
CC(Oc1cccc(Cl)c1)C(=O)O (stereo not drawn)	–	inactive	–	–	inactive	inactive	inactive	inactive	inactive	inactive	inactive	–	inactive	–	inactive	–	–
CN(C)NC(=O)CCC(=O)O	–	inactive	–	–	inactive	inactive	inactive	inactive	inactive	inactive	inactive	–	inactive	–	inactive	–	–
CCOP(=S)(OCC)Oc1cc(C)nc(C(C)C)n1	–	inactive	–	–	inactive	inactive	inactive	inactive	inactive	inactive	inactive	–	inactive	–	inactive	–	–
CCc1cccc(C)c1N(C(=O)CCl)C(C)COC (stereo not drawn)	87.6 µM (active)	inactive	82.6 µM (active)	62.4 µM (active)	inactive	inactive	inactive	inactive	inactive	–	–	–	inactive	–	–	–	–
CCCCOC(=O)[C@@H](C)Oc1ccc(Oc2ccc(C#N)cc2F)cc1	–	inactive	–	–	inactive	inactive	inactive	inactive	inactive	inactive	inactive	–	inactive	–	inactive	–	–
CON=C(C(=O)OC)c1ccccc1CON=C(C)c1cccc(C(F)(F)F)c1	–	inactive	–	0.309 µM (active)	inactive	inactive	–	inactive	inactive	inactive	–	–	inactive	–	inactive	–	–
CNC(=O)ON=C(SC)C(=O)N(C)C	–	inactive	–	–	inactive	inactive	inactive	–	inactive	inactive	inactive	–	inactive	87.8 µM (active)	inactive	–	–
CSc1nc(NC(C)C)nc(NC(C)C)n1	–	inactive	–	–	inactive	inactive	inactive	inactive	inactive	inactive	inactive	–	inactive	–	inactive	–	–
CCc1cccc(CC)c1N(COC)C(=O)CCl	–	–	–	–	–	inactive	inactive	inactive	inactive	inactive	inactive	70.7 µM (active)	–	–	inactive	31.1 µM (active)	–
CC[C@H](C)[C@H]1O[C@]2(C=C[C@@H]1C)C[C@@H]1C[C@@H](C/C=C(\C)[C@@H](O[C@H]3C[C@H](OC)[C@@H](O[C@H]4C[C@H](OC)[C@@H](NC)[C@H](C)O4)[C@H](C)O3)[C@@H](C)/C=C/C=C3\CO[C@@H]4[C@H](O)C(C)=C[C@@H](C(=O)O1)[C@]34O)O2	–	–	–	–	inactive	inactive	–	inactive	inactive	inactive	inactive	–	inactive	–	inactive	0.16 µM (active)	–
N#CSCSC#N	–	inactive	–	–	inactive	inactive	inactive	inactive	inactive	inactive	inactive	–	inactive	–	inactive	–	–
CCCCN(CC)c1c([N+](=O)[O-])cc(C(F)(F)F)cc1[N+](=O)[O-]	–	inactive	–	–	inactive	inactive	inactive	inactive	inactive	inactive	inactive	–	inactive	–	inactive	–	–
C#CCC1=C(C)C(OC(=O)C2C(C=C(C)C)C2(C)C)CC1=O (stereo not drawn)	–	inactive	–	–	inactive	inactive	inactive	inactive	inactive	inactive	inactive	–	inactive	–	inactive	–	–
COP(=O)(OC)C(O)C(Cl)(Cl)Cl (stereo not drawn)	–	inactive	–	–	–	inactive	inactive	inactive	inactive	inactive	inactive	100 µM (active)	–	–	inactive	–	113 µM (active)
COc1cc(OC)nc(Sc2cccc(Cl)c2C(=O)O)n1	–	inactive	–	–	inactive	inactive	inactive	inactive	inactive	inactive	inactive	–	inactive	–	inactive	–	–
CCOP(=O)(SC(C)CC)N1CCSC1=O (stereo not drawn)	–	inactive	–	–	inactive	inactive	inactive	inactive	inactive	inactive	inactive	–	–	–	inactive	–	–
